Drawing on PubChem BioAssay (NCATS), this text covers Potency for 40 compounds.

“And” between values parts separate entries of the source, which are not always exact repeats. Identical values can stand only once. Inconclusive results are not listed. Where a call stands in place of a potency, no number is given. The source made the active and inactive calls. The call rests on the fitted dose curve; in most records, active means well fitted cell-killing curve with a large enough effect; inconclusive means small, poorly fitted or top-dose-only effect; inactive means no such curve, though single readings can be large or run the other way.
Potency means the concentration at half of the fitted maximal effect.

This test in a line: qHTS of pediatric cancer cell lines to identify multiple opportunities for drug repurposing: Primary screen for NB-EBc1 cells (AID 1347095). As to conditions: NB-EBc1 neuroblastoma viability, CellTiter-Glo luminescence, 48 h; series mostly up to 46 µM. An excerpt:
Drug repurposing or repositioning has been offered as a strategy for drug development in oncology programs. This approach has special potential for childhood cancers and other rare or orphan diseases, where the expected return on new drug development has been a disincentive to pharmaceuticals. […] In this project we exploit the poly-pharmacology of drugs to discover new indications via phenotypic screening of a panel of 19 well-characterized cell lines derived from solid tumors seen in children and adolescents. The goal is to identify approved drugs with previously unrecognized anticancer properties that has the potential to reveal new mechanisms and biological processes involved in carcinogenesis or drug resistance. We employed a titration-based paradigm (quantitative high-throughput screening or qHTS), where all compounds were tested at multiple concentrations for their effect on cell viability. Concentration-response curves (CRCs) were derived directly from the primary screen, and both potency and efficacy values were used to identify compounds with robust bioactivity profiles. We screened the NIH Chemical Genomics Center (NCGC) Pharmaceutical Collection (NPC) and Mechanism Interrogation Plate (MIPE) small molecule collections of approved and investigational compounds against these cell lines; and measured metabolically active cells after 48 hours of compound treatment as a proxy for cell viability. […] Assay Submitter: Nathalia J. Martinez, National Center for Advancing Translational Sciences, National Institutes of Health, Rockville, MD, USA; email: natalia.martinez@nih.gov Shen, M et al. Quantitative high-throughput phenotypic screening of pediatric cancer cell lines identifies multiple opportunities for drug repurposing. Oncotarget 2017 Dec 19;9(4):4758-4772. PMID 29435139.
The cells were obtained from University of North Carolina (UNC), Pediatric Preclinical Testing Program (PPT), and Coriell Institute (CI). qHTS cell viability assay: Cells were assayed in growth media at a density of 500-1,000 cells/well. Five microliters of cells were dispensed into 1,536-well, white, solid-bottom, TC-treated plates (Greiner Bio One) using a multidrop dispenser and incubated at 37 degrees C, 5% CO2, under a humidified atmosphere for 5 hours. Twenty-three nanoliters of compounds and controls (neutral control DMSO or positive control bortezomib at final concentration of 2.3 µM) were subsequently transferred by Kalypsys pintool. For primary screens, the MIPE collection was tested at 11-point dilutions (final concentrations range from 0.78 nM to 46 µM) and the NPC collection at 8-point dilutions (final concentrations range from 0.59 nM to 46 µM). Compounds tested in follow-up screens were assayed at 11-point dilutions. Cells were incubated for 48 hours, followed by addition of 3 µL of CellTiter-Glo (Promega). After a 15 min incubation at room temperature, samples were analyzed for luminescence intensity using a ViewLux High-throughput CCD imager equipped with clear filters.
Consider `CS(=O)(=O)CCNCc1ccc(-c2ccc3ncnc(Nc4ccc(OCc5cccc(F)c5)c(Cl)c4)c3c2)o1`, for which the Potency is 3.72 µM (active). `Cc1ccccc1N1C(=O)c2cc(S(N)(=O)=O)c(Cl)cc2NC1C` (stereo not given): the Potency entry is “inactive”.

`Cn1c(=O)c2[nH]cnc2n(C)c1=O`: the Potency entry was “inactive”.

`Cc1ccc(-c2cc(C(F)(F)F)nn2-c2ccc(S(N)(=O)=O)cc2)cc1`: the Potency entry is “inactive”. As for `Cc1cn([C@H]2C[C@H](N=[N+]=[N-])[C@@H](CO)O2)c(=O)[nH]c1=O`, the Potency result was “inactive”. The figure for `O=c1[nH]cc(F)c(=O)[nH]1` is 9.44 µM (active) and 2.64 µM (active); for `C[C@](N)(Cc1ccc(O)c(O)c1)C(=O)O` it is “inactive”. Turning to `C[C@H]1c2cccc(O)c2C(O)=C2C(=O)[C@]3(O)C(O)=C(C(N)=O)C(=O)[C@@H](N(C)C)[C@@H]3[C@@H](O)[C@@H]21`, the Potency entry was “inactive”. For `Clc1ccc2nsnc2c1NC1=NCCN1` the value was “inactive”; for `CN(C)CCCN1c2ccccc2CCc2ccc(Cl)cc21`, “inactive”; for `NCCS(=O)(=O)O`, “inactive”. The entry for `CC[N+](CC)(CC)CCOc1cccc(OCC[N+](CC)(CC)CC)c1OCC[N+](CC)(CC)CC` is “inactive”; for `CCCNCC(O)COc1ccccc1C(=O)CCc1ccccc1` (stereo not given) it is “inactive”. The entry for `NCCc1cnc[nH]1` is “inactive”. As to `CN(C)CCC=C1c2ccccc2C=Cc2ccccc21`, the Potency entry was “inactive”.

As for `O=c1c(O)c(-c2ccc(O)c(O)c2)oc2cc(O)cc(O)c12`, the Potency is 23.5 µM (active). Turning to `O=C(C1CCCCC1)N1CC(=O)N2CCc3ccccc3C2C1` (stereo not given), the Potency result was “inactive”. The entry for `CN1CCN(C2=Nc3cc(Cl)ccc3Nc3ccccc32)CC1` is “inactive”; for `COc1cc2c(c(OC)c1OC)-c1ccc(OC)c(=O)cc1[C@@H](NC(C)=O)CC2` it is 42.2 nM (active) and 1 nM (active); for `CN(C)C(=O)C(CCN1CCC(O)(c2ccc(Cl)cc2)CC1)(c1ccccc1)c1ccccc1` it is “inactive”. The figure for `Clc1ccc(C(c2ccccc2Cl)C(Cl)Cl)cc1` (stereo not given) is 21.1 µM (active) and 18.7 µM (active); for `O=c1c(-c2ccc(O)cc2)coc2cc(O)cc(O)c12` it is 23.7 µM (active); for `CCc1cccc2c3c([nH]c12)C(CC)(CC(=O)O)OCC3` (stereo not given) it is “inactive”. The entry for `O=C(c1ccc(F)cc1)C1CCN(CCn2c(=O)[nH]c3ccccc3c2=O)CC1` is “inactive”. Regarding `CCCCc1oc2ccccc2c1C(=O)c1cc(I)c(OCCN(CC)CC)c(I)c1`, the Potency was 8.33 µM (active).

For `CCC1(c2ccccc2)C(=O)NCNC1=O`, the Potency entry is “inactive”. The entry for `COc1ccccc1OCC(O)CN1CCN(CC(=O)Nc2c(C)cccc2C)CC1` (stereo not given) is “inactive”; for `CCOC(=O)Nc1ccc(NCc2ccc(F)cc2)nc1N` it is “inactive”.

Consider `COc1ccccc1OCCNCC(O)COc1cccc2[nH]c3ccccc3c12` (stereo not given), for which the Potency result was “inactive”.

As for `CC#C[C@]1(O)CC[C@H]2[C@@H]3CCC4=CC(=O)CCC4=C3[C@@H](c3ccc(N(C)C)cc3)C[C@@]21C`, the Potency is 0.526 µM (active). For `CN(CCOc1ccc(NS(C)(=O)=O)cc1)CCc1ccc(NS(C)(=O)=O)cc1` the value was “inactive”; for `NCCCCCC(=O)O`, “inactive”. For `CS(=O)(=O)Nc1ccc([N+](=O)[O-])cc1Oc1ccccc1` the value was “inactive”. For `CC(C(=O)O)c1cccc(C(=O)c2ccccc2)c1` (stereo not given), the Potency result is “inactive”. `Cn1ccc2cc3c(cc21)CCN3C(=O)Nc1cccnc1`: the Potency entry was “inactive”.

For `COc1ccccc1N1CCN(CC(O)COc2cccc3ccccc23)CC1` (stereo not given), the Potency result was “inactive”.

As for `CN1CCC(=C2c3ccccc3CC(=O)c3sccc32)CC1`, the Potency result is “inactive”. Regarding `Cc1cnc(C(=O)NCCc2ccc(S(=O)(=O)NC(=O)NC3CCCCC3)cc2)cn1`, the Potency entry is “inactive”. The entry for `COc1cc2nc(N(C)CCCNC(=O)C3CCCO3)nc(N)c2cc1OC` (stereo not given) is “inactive”.

As for `Cc1ccc(C(=O)Nc2ccc(S(=O)(=O)O)c3cc(S(=O)(=O)O)cc(S(=O)(=O)O)c23)cc1NC(=O)c1cccc(NC(=O)Nc2cccc(C(=O)Nc3cc(C(=O)Nc4ccc(S(=O)(=O)O)c5cc(S(=O)(=O)O)cc(S(=O)(=O)O)c45)ccc3C)c2)c1`, the Potency result is “inactive”.
